The values below come from PubChem BioAssay (Tox21).

The target of experiment [1] is Androgen receptor (Homo sapiens) (UniProt P10275). The experiment is described as follows: qHTS assay to identify small molecule antagonists of the androgen receptor (AR) signaling pathway using the MDA cell line in the presence of 0.5 nM R1881 (AID 1259243). Also: nearly all actives have a fitted effect of over 50% in size. Also: potency is read from the fitted curve at half-maximal effect. The method, boiled down:
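Steps: seed MDA-kb2 cells, incubate 5 hr at 37C; pin-transfer compounds in DMSO; add R1881 to 0.5 nM final; incubate 16 hr; add ONE-Glo, wait 30 min at room temperature; read luminescence.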
(In qHTS, concentration-response curves come from the screen itself.)

The target of experiment [2] is Estrogen receptor (Homo sapiens) (UniProt P03372). The experiment can be described thus: qHTS assay to identify small molecule antagonists of the estrogen receptor alpha (ER-alpha) signaling pathway using the BG1 cell line in the presence of 0.1 nM 17-beta-estradiol (AID 1259244). Also: nearly all actives have a fitted effect of over 50% in size. Also: potency is read from the fitted curve at half-maximal effect. In outline:
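After 5 days in hormone-depleted medium (charcoal-stripped serum, no phenol red), VM7Luc4E2 cells were seeded, incubated 24 h, then co-treated with compound and 0.1 nM (final) estradiol for 22 h before luminescence detection.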

Experiment [3] is described as follows: qHTS assay to identify small molecule HDAC inhibitors (AID 1259364). Also: top concentration of the series differs between compounds; nearly all actives have a fitted effect of over 45% in size. The method, boiled down: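 Homogeneous cell-based luminescent assay of endogenous class I/II HDAC activity; HCT-116 cells, 2 h compound exposure, 30 min HDAC-Glo development at RT.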
The nature of experiment [4]: qHTS assay to identify small molecule HDAC inhibitors - cell viability counter screen (AID 1259365). Also: series mostly up to about 92 µM; nearly all actives have a fitted effect of over 50% in size. In outline:
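Wild-type HCT-116 cells were seeded at 1,500 per well, incubated overnight at 37 C, then exposed to compounds in DMSO for 2hr. Viability was read by CellTiter-Glo luminescence after 30min at room temperature.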

A short description of experiment [5]: qHTS assay to identify small molecule agonists of the sonic hedgehog signaling (Shh) pathway - cell viability counter screen (AID 1259366). Also: nearly all actives have a fitted effect of over 50% in size. Also: potency is read from the fitted curve at half-maximal effect. The method, boiled down:
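NIH/3T3-derived 3T3 Gli1-Luc cells (stable Gli1-responsive firefly luciferase reporter) were seeded, rested 4 hr at 37 C/5% CO2, then exposed to compounds in DMSO for 24 hr; viability was read by CellTiter-Fluor fluorescence in the same wells.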

A short description of experiment [6]: qHTS assay to identify small molecule antagonists of the sonic hedgehog signaling (Shh) pathway - cell viability counter screen (AID 1259367). Also: nearly all actives have a fitted effect of over 55% in size. Also: potency is read from the fitted curve at half-maximal effect. The method, boiled down: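 Seed 3T3 Gli1-Luc cells at 2,000 per well; incubate 4 hr; add compound in DMSO, then conditioned medium; incubate at 37C with 5% CO2; add CellTiter-Fluor after 23 hr; read fluorescence 1 hr later.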

Experiment [7] can be described thus: qHTS assay to identify small molecule agonists of the sonic hedgehog signaling (Shh) pathway (AID 1259368; calls by dose curve; also: series mostly up to about 92 µM; nearly all actives have a fitted effect of over 15% in size). The method, boiled down: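 Steps: seed 3T3 Gli1-Luc cells, incubate 4 hr at 37 C, pin-transfer compounds in DMSO alongside a positive control, incubate 24 hr, add luciferase detection reagent, wait 30 min at room temperature, read luminescence.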
The nature of experiment [8]: qHTS assay to identify small molecule antagonists of the sonic hedgehog signaling (Shh) pathway (AID 1259369; calls by dose curve; also: nearly all actives have a fitted effect of over 45% in size; also: potency is read from the fitted curve at half-maximal effect). In outline:
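Inhibition of Shh signalling is measured as reduced Gli1-response-element firefly luciferase output in an NIH/3T3-derived stable reporter clone stimulated with conditioned medium for 24hr.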

Experiment [9] can be described thus: qHTS assay to identify small molecule agonists of the androgen receptor (AR) signaling pathway in the presence of an antagonist - cell viability counter screen (AID 1259379). Also: nearly all actives have a fitted effect of over 25% in size. Also: potency is read from the fitted curve at half-maximal effect. The method, boiled down: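 Fluorescence from CellTiter-Fluor, added after 15 hr and read 1 hr later, gave cell viability. Cells were MDA-kb2 exposed to compounds (15 concentrations) in the presence of 3.0uM nilutamide at 37C, 0% CO2.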

The target in experiment [10] is Androgen receptor (Homo sapiens) (UniProt P10275). The experiment is described as follows: qHTS assay to identify small molecule agonists of the androgen receptor (AR) signaling pathway in the presence of an antagonist (AID 1259381; calls by dose curve; also: nearly all actives have a fitted effect of over 15% in size). The method, boiled down:
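Cells are MDA-kb2 (human breast carcinoma, MMTV-luc, AR/GR responsive). Nilutamide is present at 3.0uM final throughout; compounds are added at 15 concentrations and incubated 16hr at 37C before ONE-Glo luminescence detection.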

A short description of experiment [11]: qHTS assay to identify small molecule antagonists of the estrogen receptor beta (ER-beta) signaling pathway - cell viability counter screen (AID 1259382). Also: series mostly up to about 92 µM; nearly all actives have a fitted effect of over 55% in size. The method, boiled down: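 Following a 6 hr plating period, HEK293T cells carrying a UAS-driven beta-lactamase reporter under ER-beta control received compounds and 1nM E2 (final). After 16 hr at 37C and 2 hr substrate loading, CellTiter-Glo luminescence indicated viability.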

The target in experiment [12] is Estrogen receptor (Homo sapiens) (UniProt P03372). The experiment can be described thus: qHTS assay to identify small molecule agonists of the estrogen receptor alpha (ER-alpha) signaling pathway in the presence of an antagonist (AID 1259383; calls by dose curve; also: top concentration of the series differs between compounds; nearly all actives have a fitted effect of over 15% in size). In outline:
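Cells are hormone-deprived for 5 days (charcoal-stripped FBS, no phenol red), plated for 24hr, spiked with 10.0nM ICI-182,780, then dosed at 15 concentrations. After 22hr at 37C, ONE-Glo luminescence reports ERE-luciferase activity.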

Experiment [13] is described as follows: qHTS assay to identify small molecule antagonists of the androgen receptor (AR) signaling pathway using the MDA cell line in the presence of 0.5 nM R1881 - cell viability counter screen (AID 1259242). Also: nearly all actives have a fitted effect of over 45% in size. Also: potency is read from the fitted curve at half-maximal effect. In outline:
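Cytotoxicity toward MDA-kb2 cells is measured by CellTiter-Fluor live-cell protease fluorescence after 16 hr compound exposure at 37C in the presence of 0.5 nM R1881 stimulator.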

Experiment [14] has as its target Estrogen receptor beta (Homo sapiens) (UniProt Q92731). The experiment is described as follows: qHTS assay to identify small molecule agonists of the estrogen receptor beta (ER-beta) signaling pathway (AID 1259377; active = well fitted activation curve with a large enough effect in the signal ratio in the repeat runs, not every such curve was filed as active; the % refers to the signal ratio). The method, boiled down: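 ER-beta-UAS-bla HEK293T (GripTite) cells carrying a UAS-driven beta-lactamase reporter, in medium with 2% charcoal-stripped FBS, were exposed to compounds for 16 hr at 37C; LiveBLAzer B/G FRET substrate was then added and fluorescence read after 2 hours at room temperature.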

For experiment [15] the target is unchanged. The experiment can be described thus: qHTS assay to identify small molecule antagonists of the estrogen receptor beta (ER-beta) signaling pathway (AID 1259378; active = well fitted inhibition curve with a large enough effect in the signal ratio in the repeat runs, not every such curve was filed as active; the % refers to the signal ratio). In outline:
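ER-beta-UAS-bla HEK293T cells in 2% charcoal-stripped FBS medium treated with compound plus 1nM final 17-beta-estradiol for 16 hr at 37C. Beta-lactamase reporter read by FRET substrate fluorescence after 2 hours at room temperature.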

Experiment [16] can be described thus: qHTS assay to identify small molecule agonists or antagonists of the thyroid stimulating hormone receptor (TSHR) signaling pathway - wild type cell line counter screen (AID 1259384; calls by dose curve). The method, boiled down:
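Wild-type Hek293 cells, 800/well, 18 h at 37C, then compound with Ro20-1724 for 30 min RT. cAMP by HTRF (cAMP-d2/anti-cAMP cryptate), 1 h RT, fluorescence read. 15 concentrations, triplicates.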

The target of experiment [17] is Thyrotropin receptor (Homo sapiens) (UniProt P16473). The experiment can be described thus: qHTS assay to identify small molecule antagonists of the thyroid stimulating hormone receptor (TSHR) signaling pathway (AID 1259385; calls by dose curve; also: nearly all actives have a fitted effect of over 20% in size). In outline: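 TSHR-HEK293 cells (800/well) plated 18 h, then compounds with Ro20-1724 and TSH at 1.5 ng/mL final, 30 min at room temperature. cAMP quantified by HTRF (cAMP-d2/anti-cAMP-cryptate, 1 h); 15 concentrations in triplicate.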

A short description of experiment [18]: qHTS assay to identify small molecule phospholipidosis (PLD) inducers (AID 1259344; active = well fitted curve in the direction sought with a large enough effect; an effect the other way counts as inactive or inconclusive). The method, boiled down: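 Quantitative HTS in HepG2: compound plus LipidTOX Red dye for 24 h, paraformaldehyde fixation with Hoechst 33342, widefield high-content imaging; amiodarone as positive and DMSO as negative control.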
Experiment [19] in a line: qHTS assay to identify small molecule agonists of the estrogen receptor beta (ER-beta) signaling pathway - cell viability counter screen (AID 1259380). Also: nearly all actives have a fitted effect of over 30% in size. Also: potency is read from the fitted curve at half-maximal effect. In outline:
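Same-well viability counter screen. Cells: ER-beta-UAS-bla HEK293T, plated 6 hr before compound, in 2% charcoal-stripped FBS. Compound exposure 16 hr, 37C; viability by CellTiter-Glo luminescence after 30 min at room temperature.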

Results filed as inconclusive are left out. The source made the active and inactive calls. Unless noted, calls follow the shape of the dose curve; as a rule, active = well fitted curve in the direction sought with a large enough effect in the repeat runs; inconclusive = weak or mixed curves; inactive = no such curve, though single readings can be large; an effect the other way counts as inactive or inconclusive.

Estrogen receptor beta (Homo sapiens), sequence (Q92731 whole entry, looked up): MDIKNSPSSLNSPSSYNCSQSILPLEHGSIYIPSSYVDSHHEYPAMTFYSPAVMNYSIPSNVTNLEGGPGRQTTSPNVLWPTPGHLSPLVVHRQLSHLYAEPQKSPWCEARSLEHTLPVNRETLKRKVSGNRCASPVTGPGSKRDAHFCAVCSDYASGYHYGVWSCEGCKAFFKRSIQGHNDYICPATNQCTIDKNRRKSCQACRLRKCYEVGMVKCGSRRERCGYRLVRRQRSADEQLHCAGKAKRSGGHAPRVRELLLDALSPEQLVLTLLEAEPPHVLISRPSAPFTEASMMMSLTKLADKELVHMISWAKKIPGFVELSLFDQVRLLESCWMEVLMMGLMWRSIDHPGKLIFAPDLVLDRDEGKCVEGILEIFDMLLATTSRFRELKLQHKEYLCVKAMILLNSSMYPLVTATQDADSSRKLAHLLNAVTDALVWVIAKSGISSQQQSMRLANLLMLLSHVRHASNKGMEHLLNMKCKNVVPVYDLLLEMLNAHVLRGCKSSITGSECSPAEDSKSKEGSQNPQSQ
Estrogen receptor (Homo sapiens), sequence (P03372 whole entry, looked up): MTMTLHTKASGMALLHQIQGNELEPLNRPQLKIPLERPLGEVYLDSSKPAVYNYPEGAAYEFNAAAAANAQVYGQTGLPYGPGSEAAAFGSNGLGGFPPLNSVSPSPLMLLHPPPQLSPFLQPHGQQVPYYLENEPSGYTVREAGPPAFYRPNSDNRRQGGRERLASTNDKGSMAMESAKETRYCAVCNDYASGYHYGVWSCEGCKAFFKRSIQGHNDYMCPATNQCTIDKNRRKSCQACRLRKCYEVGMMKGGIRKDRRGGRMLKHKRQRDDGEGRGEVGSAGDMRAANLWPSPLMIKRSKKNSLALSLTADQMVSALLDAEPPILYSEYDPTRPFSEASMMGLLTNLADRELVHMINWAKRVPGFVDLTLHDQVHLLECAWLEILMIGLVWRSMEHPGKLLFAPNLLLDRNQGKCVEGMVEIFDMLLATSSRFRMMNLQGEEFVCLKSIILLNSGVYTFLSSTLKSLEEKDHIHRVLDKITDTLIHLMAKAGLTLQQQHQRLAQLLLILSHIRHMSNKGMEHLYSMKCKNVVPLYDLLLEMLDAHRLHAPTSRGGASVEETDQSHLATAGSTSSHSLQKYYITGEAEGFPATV
Androgen receptor (Homo sapiens), sequence (P10275 whole entry, looked up): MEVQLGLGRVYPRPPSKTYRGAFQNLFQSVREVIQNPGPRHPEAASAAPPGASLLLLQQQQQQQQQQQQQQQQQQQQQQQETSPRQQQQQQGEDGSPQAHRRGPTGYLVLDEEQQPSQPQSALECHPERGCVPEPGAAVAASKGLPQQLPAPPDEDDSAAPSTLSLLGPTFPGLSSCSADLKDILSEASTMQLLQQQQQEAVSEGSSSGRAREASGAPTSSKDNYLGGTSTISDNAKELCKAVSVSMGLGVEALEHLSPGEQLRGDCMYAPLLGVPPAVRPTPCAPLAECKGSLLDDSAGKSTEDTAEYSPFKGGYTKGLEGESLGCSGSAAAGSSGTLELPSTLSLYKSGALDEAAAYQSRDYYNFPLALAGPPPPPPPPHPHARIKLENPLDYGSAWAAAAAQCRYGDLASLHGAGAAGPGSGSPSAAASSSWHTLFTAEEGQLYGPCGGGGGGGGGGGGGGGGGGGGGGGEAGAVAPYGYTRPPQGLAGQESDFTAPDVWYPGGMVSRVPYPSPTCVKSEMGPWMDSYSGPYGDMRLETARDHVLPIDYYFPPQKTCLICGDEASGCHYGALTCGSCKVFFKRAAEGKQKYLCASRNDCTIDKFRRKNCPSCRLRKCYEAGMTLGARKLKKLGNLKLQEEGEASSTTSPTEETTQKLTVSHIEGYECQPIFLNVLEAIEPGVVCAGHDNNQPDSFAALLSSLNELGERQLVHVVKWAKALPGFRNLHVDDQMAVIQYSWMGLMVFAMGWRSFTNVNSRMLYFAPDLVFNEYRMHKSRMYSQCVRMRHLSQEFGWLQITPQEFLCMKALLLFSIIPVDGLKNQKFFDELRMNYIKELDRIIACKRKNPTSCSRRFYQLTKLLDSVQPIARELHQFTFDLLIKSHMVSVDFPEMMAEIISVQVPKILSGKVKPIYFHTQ
Thyrotropin receptor (Homo sapiens), sequence (P16473 whole entry, looked up): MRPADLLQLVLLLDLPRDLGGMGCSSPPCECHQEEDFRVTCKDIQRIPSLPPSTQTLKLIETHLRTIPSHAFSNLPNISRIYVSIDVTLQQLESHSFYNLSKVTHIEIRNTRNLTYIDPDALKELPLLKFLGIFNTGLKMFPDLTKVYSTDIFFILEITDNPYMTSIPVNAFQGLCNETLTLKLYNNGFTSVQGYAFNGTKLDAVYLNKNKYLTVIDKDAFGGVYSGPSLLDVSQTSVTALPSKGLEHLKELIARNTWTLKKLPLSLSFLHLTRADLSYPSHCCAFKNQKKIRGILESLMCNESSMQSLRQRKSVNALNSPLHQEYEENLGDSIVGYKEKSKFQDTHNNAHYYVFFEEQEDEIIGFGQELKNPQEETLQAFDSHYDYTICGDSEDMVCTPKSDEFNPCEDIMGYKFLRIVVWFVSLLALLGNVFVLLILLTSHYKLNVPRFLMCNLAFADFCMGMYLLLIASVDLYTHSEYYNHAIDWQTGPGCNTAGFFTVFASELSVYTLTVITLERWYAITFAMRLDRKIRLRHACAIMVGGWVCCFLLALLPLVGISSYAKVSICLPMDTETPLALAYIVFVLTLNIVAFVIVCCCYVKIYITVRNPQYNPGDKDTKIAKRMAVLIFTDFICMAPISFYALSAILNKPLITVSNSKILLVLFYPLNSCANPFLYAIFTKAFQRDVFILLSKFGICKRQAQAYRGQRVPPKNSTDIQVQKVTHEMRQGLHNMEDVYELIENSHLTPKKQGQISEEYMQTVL

With `Cc1cc(NC(=O)C(=O)O)cc(C)c1Oc1ccc(O)c2c1CCC2`, the Potency result in [1], in [2], in [3], in experiment [5], in [6] and in [8] was “inactive” each time. Further, the Potency entry in [9], in experiment [10], in experiment [11] and in [12] was “inactive” in each case. Also, the call in experiment [4] and in experiment [7] was inactive.
With `CCCCOCCOCCOCCOCCO`, the Potency entry in experiment [13], in [2], in experiment [3], in experiment [5], in [6] and in experiment [8] was “inactive” throughout. Further, the Potency result in [14], in experiment [15], in [9], in experiment [11], in experiment [12] and in experiment [16] was “inactive” in each case. Further, in experiment [17], the Potency entry is “inactive”. The call in experiment [4] and in experiment [7] was inactive.
`Cc1nc2ccccc2n1Cc1ccc(Cl)cc1`: the Potency in experiment [13] is 5.96 µM (active); in experiment [2], 2.11 µM (active); in experiment [9], 4.22 µM (active). In addition, the Potency result in experiment [18], in experiment [3], in [6], in experiment [14], in experiment [11] and in [12] was “inactive” throughout. Further, the compound was classed as inactive in experiment [7].
Consider `CCCCCCCCCC(=O)OCC`, for which the Potency entry in experiment [13], in [2], in experiment [3], in [5], in [6] and in experiment [8] was “inactive” in each case. For the same compound, the Potency entry in experiment [15], in experiment [9], in experiment [19], in [11], in experiment [12] and in [17] was “inactive” in each case. Moreover, the compound was called inactive in experiment [4] and in experiment [7].
Take `CC(C)CC=O`: the Potency entry in experiment [13], in [2], in [5], in experiment [6], in experiment [8] and in experiment [14] was “inactive” in each case. Further, the Potency entry in experiment [15], in [9], in experiment [19], in experiment [11] and in experiment [16] was “inactive” throughout. Further, in [4], the result was inactive.
In the case of `Cc1ccccc1N=Nc1ccc(N=Nc2c(O)ccc3ccccc23)c(C)c1`, the Potency entry in experiment [13], in experiment [2], in experiment [18], in experiment [3], in [5] and in [6] was “inactive” in each case. The Potency result in experiment [8], in experiment [19], in experiment [11], in experiment [12], in experiment [16] and in experiment [17] was “inactive” throughout. The outcome in [4] was inactive.
For `O=CNc1ccccc1`, the Potency result in experiment [13], in experiment [3], in experiment [5], in experiment [6], in experiment [8] and in experiment [14] was “inactive” each time. The Potency entry in experiment [15], in experiment [9], in [19] and in [11] was “inactive” in each case. Moreover, the call in [4] and in experiment [7] was inactive.
With `Cc1cc(O)ccc1N`, the Potency was 43.5 µM (active) in [1]; 15.4 µM (active) in [2]; 27.4 µM (active) in experiment [5]; 48.8 µM (active) in experiment [6]; 17.3 µM (active) in [8]; 48.8 µM (active) in experiment [19]. The call in [4] and in experiment [7] was inactive. The Potency entry in [10] and in experiment [16] was “inactive” throughout.
On to `CNS(=O)(=O)Cc1ccc2[nH]cc(CCN(C)C)c2c1`, for which the Potency entry in experiment [18], in experiment [5], in [6], in [8], in [14] and in [15] was “inactive” throughout. In addition, the Potency result in experiment [9], in experiment [19] and in [11] was “inactive” throughout. The call in experiment [4] and in [7] was inactive.
As for `COCCO`, the Potency result in experiment [13], in experiment [2], in [3], in [5], in experiment [6] and in experiment [8] was “inactive” each time. The Potency entry in [9], in experiment [19], in [11] and in experiment [12] was “inactive” each time. For the same compound, the call in experiment [4] was inactive.
`NC(N)=N/N=C/c1c(Cl)cccc1Cl`: the Potency in experiment [1] was 23.7 µM (active); in [5], 11.9 µM (active); in experiment [6] it was 10.6 µM (active); in experiment [19], 29.8 µM (active). In addition, the Potency result in [2], in experiment [3], in experiment [10], in experiment [12], in [16] and in experiment [17] was “inactive” throughout.
